Test results from PubChem BioAssay (NCATS).
Results filed as inconclusive are left out. Calls of active or inactive are those of the source. Calls follow the shape of the dose curve; as a rule, active = well fitted curve in the direction sought with a large enough effect; inconclusive = small, poorly fitted or top-dose-only effect, or another doubt; inactive = no such curve, though single readings can be large; an effect the other way counts as inactive or inconclusive.

Columns and labels:
[1] = Cell Viability - H-4-II-E (AID 543);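 also: cells exposed to compound for 40 hours; % is scaled to controls: 0 for no effect and ±100 for the full control effect; nearly all actives have a fitted effect of over 35% in size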
How it was run: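 AC50 from Hill-modelled qHTS concentration-response curves. H-4-II-E rat hepatoma cells in complete medium, 40 hr exposure at 37 °C, viability by CellTiter-Glo ATP luminescence.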

[2] = Cell Viability - SH-SY5Y (AID 544); settings: SH-SY5Y neuroblastoma cell viability; viability change, negative = cytotoxic: at 92.2 µM (top of the series);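 also: cells exposed to compound for 40 hours; nearly all actives have a fitted effect of over 55% in size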
How it was run: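 Quantitative HTS in SH-SY5Y neuroblastoma cells, 40 hr treatment at 37 °C, ATP content by luciferase luminescence; AC50 from Hill fits.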

[3] = Cell Viability - Renal Proximal Tubule (AID 545);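 also: cells exposed to compound for 40 hours; nearly all actives have a fitted effect of over 40% in size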
How it was run: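 Viability taken as intracellular ATP (CellTiter-Glo luminescence) after 40 hr, 37 °C compound treatment of primary proximal tubule cells from rat kidney, 1000 cells/well; Hill-equation fits of qHTS concentration-response data gave AC50.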

[4] = Cell Viability - Mesenchymal (AID 546);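 also: cells exposed to compound for 40 hours before reading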
How it was run: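 In this qHTS cytotoxicity format, glomerulus-derived human mesenchymal kidney cells received compound for 40 hr, then luciferase-based ATP quantitation. Concentration-response data were fitted with the Hill equation.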

[5] = Cellular Toxicity (caspase-3) HepG2 (AID 654);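 also: cells exposed to compound for 16 hours before reading; 0% = DMSO alone and 100% = caspase signal from 100 µM tamoxifen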
How it was run: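 Concentration-response AC50 values reflect caspase-3/7 induction in HepG2 cells after 16 hours of compound exposure, quantified by luminescence from liberated aminoluciferin and referenced to 100 uM tamoxifen as full stimulation.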

[6] = Cellular Toxicity (caspase-3) Jurkat (AID 655); settings: Jurkat caspase-3 activation, luminescence; caspase-3 activation: at 92.2 µM (top of the series), DMSO = 0%, tamoxifen = 100%;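 also: cells exposed to compound for 16 h at 37 °C before reading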
How it was run: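 Luminescent Caspase-Glo 3/7 read-out (20 min, room temperature) after 16 h compound treatment at 37 C of 5000 Jurkat cells per well. AC50 derived by Hill-equation fitting, scaled between DMSO basal and 100 uM tamoxifen stimulation.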

[7] = Cellular Toxicity (caspase-3) HUV-EC-C (AID 656)
How it was run: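 Luminescent Caspase-Glo 3/7 readout after 16 h, 37 °C compound exposure of HUV-EC-C endothelial cells, 1000 per well, complete medium. AC50 derived by Hill fitting, with DMSO as baseline and 100 uM tamoxifen as full activation.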

[8] = Cellular Toxicity (caspase-3) SHSY5Y (AID 657)
How it was run: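 Luminescent Caspase-Glo 3/7 read-out, 1 hr room temperature, follows 16 hours of compound treatment of SH-SY5Y cells at 37 °C. Normalization: DMSO basal, 10 uM staurosporine as 100%; AC50 values from Hill-equation concentration-response fits.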

[9] = Cellular Toxicity (caspase-3) BJ (AID 658);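 also: 0% = DMSO basal and 100% = 10 µM staurosporine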
How it was run: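 Plated BJ cells (1000/well) rested 5 hr, received compound for 16 hr at 37 °C, then Caspase-Glo 3/7 reagent for 1 hr at room temperature before luminescence reading.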

[10] = Cellular Toxicity (caspase-3) MRC-5 (AID 659);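 also: 0% = DMSO basal and 100% = 10 µM staurosporine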
How it was run: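 Apoptosis readout in MRC-5 cells: luciferase light generated after caspase 3/7 cleaves a peptide-aminoluciferin substrate, measured post 16 hr compound incubation at 37 °C.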

CC(=O)c1ccccc1[N+](=O)[O-]
inactive: Potency [1] | Potency [2] | Potency [3] | Potency [4] | Potency [5] | caspase-3 activation [6] 0.506% | outcome [7] | outcome [8] | outcome [9]

Nc1nc(CC(=O)O)cs1
inactive: Potency [1] | Potency [2] | Potency [3] | Potency [4] | Potency [5] | caspase-3 activation [6] 0.779% | outcome [7] | outcome [8] | outcome [9]

Cc1ccc2nc(-c3ccc(N)cc3)sc2c1S(=O)(=O)O
inactive: Potency [1] | Potency [2] | Potency [3] | Potency [4] | Potency [5] | caspase-3 activation [6] -10.6% | outcome [7] | outcome [8] | outcome [9]

Nc1ccccc1[N+](=O)[O-]
inactive: Potency [1] | Potency [2] | Potency [3] | Potency [4] | Potency [5] | caspase-3 activation [6] -0.598% | outcome [7] | outcome [8] | outcome [9]

Nc1cc(S(=O)(=O)O)ccc1O
inactive: Potency [1] | Potency [2] | Potency [3] | Potency [4] | Potency [5] | caspase-3 activation [6] -0.212% | outcome [7] | outcome [8] | outcome [9]

C(=C/c1ccccc1)/c1ccccc1
inactive: Potency [1] | Potency [2] | Potency [3] | Potency [4] | Potency [5] | caspase-3 activation [6] 0.745% | outcome [7] | outcome [8] | outcome [9]

Nc1cc(Cl)c([N+](=O)[O-])cc1O
inactive: Potency [1] | Potency [2] | Potency [3] | Potency [4] | Potency [5] | caspase-3 activation [6] 1.7% | outcome [7] | outcome [8] | outcome [9]

CCCCC(CC)CO (stereo not drawn)
inactive: Potency [1] | Potency [2] | Potency [3] | Potency [4] | Potency [5] | caspase-3 activation [6] 0.69% | outcome [7] | outcome [8] | outcome [9]

O=Cc1ccc(Cl)cc1
inactive: Potency [1] | Potency [2] | Potency [3] | Potency [4] | Potency [5] | caspase-3 activation [6] -1.13% | outcome [7] | outcome [8] | outcome [9]

CC(=O)Nc1ccc(N)cc1
inactive: Potency [1] | Potency [2] | Potency [3] | Potency [4] | Potency [5] | caspase-3 activation [6] 0.0249% | outcome [7] | outcome [8] | outcome [9]

CCCC=O
inactive: Potency [1] | Potency [2] | Potency [3] | Potency [4] | Potency [5] | caspase-3 activation [6] -0.873% | outcome [7] | outcome [8] | outcome [9]

Cc1ccc(C)c([N+](=O)[O-])c1
inactive: Potency [1] | Potency [2] | Potency [3] | Potency [4] | Potency [5] | caspase-3 activation [6] 1.04% | outcome [7] | outcome [8] | outcome [9]

CC=C(Cl)Cl
inactive: Potency [1] | Potency [2] | Potency [3] | Potency [4] | Potency [5] | caspase-3 activation [6] -0.538% | outcome [7] | outcome [8] | outcome [9]

O=[N+]([O-])c1ccc(CCO)cc1
inactive: Potency [1] | Potency [2] | Potency [3] | Potency [4] | Potency [5] | caspase-3 activation [6] -1.91% | outcome [7] | outcome [8] | outcome [9]

CC(C)=CCC/C(C)=C/C=O
inactive: Potency [1] | Potency [2] | Potency [3] | Potency [4] | Potency [5] | caspase-3 activation [6] 0.822% | outcome [7] | outcome [8] | outcome [9]

CC=O
inactive: Potency [1] | Potency [2] | Potency [3] | Potency [4] | Potency [5] | caspase-3 activation [6] -1.03% | outcome [7] | outcome [8] | outcome [9]

CCOc1ccc(NC(C)=O)cc1N
inactive: Potency [1] | Potency [2] | Potency [3] | Potency [4] | Potency [5] | caspase-3 activation [6] 0.0364% | outcome [7] | outcome [8] | outcome [9]

O=C(O)c1ccccc1C(=O)O
inactive: Potency [1] | Potency [2] | Potency [3] | Potency [4] | Potency [5] | caspase-3 activation [6] 2.22% | outcome [7] | outcome [8] | outcome [9]

Cc1ccc(C)c(O)c1
inactive: Potency [1] | Potency [2] | Potency [3] | Potency [4] | Potency [5] | caspase-3 activation [6] 0.228% | outcome [7] | outcome [8] | outcome [9]

Cc1nc2ccc(Cl)cc2[nH]1
inactive: Potency [1] | Potency [2] | Potency [3] | Potency [4] | Potency [5] | caspase-3 activation [6] 0.744% | outcome [7] | outcome [8] | outcome [9] | outcome [10]

O=C(O)c1cccc([N+](=O)[O-])c1
inactive: Potency [1] | Potency [2] | Potency [3] | Potency [4] | Potency [5] | caspase-3 activation [6] 0.351% | outcome [7] | outcome [8] | outcome [9]

Cc1cc(C(=O)O)ccc1[N+](=O)[O-]
inactive: Potency [1] | Potency [2] | Potency [3] | Potency [4] | Potency [5] | caspase-3 activation [6] -1.06% | outcome [7] | outcome [8] | outcome [9]

Cc1ccc([N+](=O)[O-])c(N)c1
inactive: Potency [1] | Potency [2] | Potency [3] | Potency [4] | Potency [5] | caspase-3 activation [6] 1.25% | outcome [7] | outcome [8] | outcome [9] | outcome [10]

O=C(O)/C=C/C(=O)O
inactive: Potency [1] | Potency [2] | Potency [3] | Potency [4] | Potency [5] | caspase-3 activation [6] 1.23% | outcome [7] | outcome [8] | outcome [9]

NC(=O)c1cccc([N+](=O)[O-])c1
inactive: Potency [1] | Potency [2] | Potency [3] | Potency [4] | Potency [5] | caspase-3 activation [6] -0.315% | outcome [7] | outcome [8] | outcome [9] | outcome [10]
